# Assay results from PubChem BioAssay AID493098 (Sanford-Burnham Center for Chemical Genomics, 2011).
# In all, about 340,000 compounds went through this assay and about 1,700 (0.5%) were called active.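 How the source made its calls: active means compounds whose inhibition of the agonist-driven luminescence signal at 20 µM reaches about 50% (limit read from the data); inactive means the rest.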 The full list was thinned out, with actives kept by preference.
# Target: C-C chemokine receptor type 6 (Homo sapiens) (UniProt P51684)
# Assay: CCR6 receptor antagonists, primary screen, cell-based, CHO-K1, luminescence, beta-arrestin, uHTS (AID 493098);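 further: cells stimulated with CCL20 at 14 nM final; plate controls were DMSO with CCL20 for no effect and DMSO without agonist for full effect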
# Conditions: CHO-K1 CCR6 PathHunter beta-arrestin, CCL20-stimulated, at 20 µM, hits give high values
# C-C chemokine receptor type 6 (Homo sapiens), sequence (P51684 whole entry, looked up): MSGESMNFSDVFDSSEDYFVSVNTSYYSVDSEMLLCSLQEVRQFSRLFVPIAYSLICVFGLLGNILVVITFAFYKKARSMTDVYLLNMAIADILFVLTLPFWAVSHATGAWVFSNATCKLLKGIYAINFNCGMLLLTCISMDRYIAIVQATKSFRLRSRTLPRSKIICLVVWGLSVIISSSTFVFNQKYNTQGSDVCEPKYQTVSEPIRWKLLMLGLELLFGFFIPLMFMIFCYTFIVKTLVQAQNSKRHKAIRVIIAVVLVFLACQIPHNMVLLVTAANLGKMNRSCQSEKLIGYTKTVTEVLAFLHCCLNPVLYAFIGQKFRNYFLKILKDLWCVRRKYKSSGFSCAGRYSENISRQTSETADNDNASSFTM
row,Compound,inhibition
1,COC(=O)[C@@H]1C(OC(=O)c2ccccc2)CC2CCC1N2C (stereo not given in full),6.3% (inactive)
2,CC(=O)OC1C2(CC3N4C(=O)C5(CO)SSC4(CC31O)C(=O)N5C)OC(C)C(C)(C)C2=O (stereo not given),111% (active)
3,CCCOC(=O)C1C2c3ccccc3C(c3ccccc32)C1C(=O)O (stereo not given),-3.33% (inactive)
4,CC(Cc1cccs1)NCc1ccc(Cl)cc1 (stereo not given),13.3% (inactive)
5,Cc1nn(-c2ccccc2)c(C)c1NC(=O)COC(=O)Cc1ccccc1,-2.94% (inactive)
